The values that follow come from ChEMBL document CHEMBL1961873, “Compounds: GSK PKIS; Assays: Nanosyn kinase panel” (2012).

Experiment [1] deals with Platelet-derived growth factor receptor beta (Homo sapiens) (UniProt P09619). The following applies: at 1 µM.
For experiment [2], the target named is Tyrosine-protein kinase FRK (Homo sapiens) (UniProt P42685). The following applies: at 0.1 µM.
Experiment [3] shares this target. Particulars: at 1 µM.
For experiment [4], the target named is Protein-tyrosine kinase 2-beta (Homo sapiens) (UniProt Q14289). The following applies: at 0.1 µM.
Sequence of Protein-tyrosine kinase 2-beta (Homo sapiens) (Q14289 whole entry, looked up): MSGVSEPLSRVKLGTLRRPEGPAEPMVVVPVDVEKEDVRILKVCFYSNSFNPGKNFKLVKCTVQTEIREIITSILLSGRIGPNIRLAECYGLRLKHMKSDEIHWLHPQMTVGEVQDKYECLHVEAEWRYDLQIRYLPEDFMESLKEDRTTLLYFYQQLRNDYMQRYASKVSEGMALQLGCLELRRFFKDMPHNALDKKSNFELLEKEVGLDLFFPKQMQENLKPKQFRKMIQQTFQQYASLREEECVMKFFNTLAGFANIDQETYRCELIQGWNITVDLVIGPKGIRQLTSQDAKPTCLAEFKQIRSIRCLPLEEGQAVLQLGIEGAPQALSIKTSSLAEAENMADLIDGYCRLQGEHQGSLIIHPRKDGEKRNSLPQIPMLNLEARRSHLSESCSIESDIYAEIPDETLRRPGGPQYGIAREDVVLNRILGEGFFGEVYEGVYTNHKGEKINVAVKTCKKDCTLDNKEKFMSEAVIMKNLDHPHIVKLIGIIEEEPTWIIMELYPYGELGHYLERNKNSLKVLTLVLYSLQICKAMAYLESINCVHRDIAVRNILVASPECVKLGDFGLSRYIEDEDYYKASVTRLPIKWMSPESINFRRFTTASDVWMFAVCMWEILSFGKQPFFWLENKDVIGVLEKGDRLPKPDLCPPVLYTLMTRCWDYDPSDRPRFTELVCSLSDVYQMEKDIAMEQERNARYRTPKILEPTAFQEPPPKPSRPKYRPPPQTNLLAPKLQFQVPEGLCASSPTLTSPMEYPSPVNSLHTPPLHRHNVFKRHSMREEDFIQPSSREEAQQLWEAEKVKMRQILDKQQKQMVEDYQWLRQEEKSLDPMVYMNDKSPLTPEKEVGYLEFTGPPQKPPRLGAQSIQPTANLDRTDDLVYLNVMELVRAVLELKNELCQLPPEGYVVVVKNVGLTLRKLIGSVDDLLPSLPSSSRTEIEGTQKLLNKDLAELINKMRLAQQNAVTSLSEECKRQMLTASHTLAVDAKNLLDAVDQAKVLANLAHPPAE
Experiment [5] has the same target. Particulars: at 1 µM.
In experiment [6] the target is Proto-oncogene tyrosine-protein kinase receptor Ret (Homo sapiens) (UniProt P07949). Particulars: at 0.1 µM.
Sequence of Proto-oncogene tyrosine-protein kinase receptor Ret (Homo sapiens) (P07949 whole entry): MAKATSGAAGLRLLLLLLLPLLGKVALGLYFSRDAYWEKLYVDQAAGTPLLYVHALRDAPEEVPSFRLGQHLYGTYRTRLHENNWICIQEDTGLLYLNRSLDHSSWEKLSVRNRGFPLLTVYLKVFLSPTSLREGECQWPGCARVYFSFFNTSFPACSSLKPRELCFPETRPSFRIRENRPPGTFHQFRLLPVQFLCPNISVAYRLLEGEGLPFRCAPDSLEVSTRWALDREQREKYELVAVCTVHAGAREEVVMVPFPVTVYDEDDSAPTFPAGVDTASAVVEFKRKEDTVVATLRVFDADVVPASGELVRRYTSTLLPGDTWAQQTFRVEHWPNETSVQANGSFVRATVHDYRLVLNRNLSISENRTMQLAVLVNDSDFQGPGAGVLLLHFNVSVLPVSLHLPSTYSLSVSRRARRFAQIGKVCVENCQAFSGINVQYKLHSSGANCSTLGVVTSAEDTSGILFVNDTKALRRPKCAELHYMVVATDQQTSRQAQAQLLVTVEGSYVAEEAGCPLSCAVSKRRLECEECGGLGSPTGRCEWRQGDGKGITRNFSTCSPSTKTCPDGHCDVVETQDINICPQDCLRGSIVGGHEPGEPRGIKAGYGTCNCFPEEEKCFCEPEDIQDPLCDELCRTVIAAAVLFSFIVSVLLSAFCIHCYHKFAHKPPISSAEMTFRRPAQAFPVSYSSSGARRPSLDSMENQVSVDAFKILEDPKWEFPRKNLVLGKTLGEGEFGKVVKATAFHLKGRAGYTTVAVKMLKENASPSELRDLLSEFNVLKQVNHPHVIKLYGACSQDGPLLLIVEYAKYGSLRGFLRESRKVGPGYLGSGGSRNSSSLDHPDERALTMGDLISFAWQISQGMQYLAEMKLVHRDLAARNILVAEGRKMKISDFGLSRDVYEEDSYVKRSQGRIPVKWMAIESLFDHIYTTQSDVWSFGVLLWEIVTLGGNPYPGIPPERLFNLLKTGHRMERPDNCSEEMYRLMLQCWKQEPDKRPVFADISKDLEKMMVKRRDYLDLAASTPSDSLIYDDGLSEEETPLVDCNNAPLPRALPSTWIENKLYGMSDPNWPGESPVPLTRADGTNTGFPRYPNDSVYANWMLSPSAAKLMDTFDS
Experiment [7] shares this target. The following applies: at 1 µM.
For experiment [8], the system named is Proto-oncogene tyrosine-protein kinase receptor Ret (Homo sapiens), P07949 [V804L]. The following applies: at 0.1 µM.
Sequence of Proto-oncogene tyrosine-protein kinase receptor Ret (Homo sapiens), P07949 [V804L] (P07949 whole entry V804L): as the sequence (P07949 whole entry) above, with V804L counted along it
For experiment [9] the test system is unchanged. Particulars: at 1 µM.
Experiment [10] has as its system Proto-oncogene tyrosine-protein kinase receptor Ret (Homo sapiens), P07949 [Y791F]. The following applies: at 0.1 µM.

Sequence of Proto-oncogene tyrosine-protein kinase receptor Ret (Homo sapiens), P07949 [Y791F] (P07949 whole entry Y791F): as the sequence (P07949 whole entry) above, with Y791F counted along it
Sequence of Tyrosine-protein kinase FRK (Homo sapiens) (P42685 whole entry): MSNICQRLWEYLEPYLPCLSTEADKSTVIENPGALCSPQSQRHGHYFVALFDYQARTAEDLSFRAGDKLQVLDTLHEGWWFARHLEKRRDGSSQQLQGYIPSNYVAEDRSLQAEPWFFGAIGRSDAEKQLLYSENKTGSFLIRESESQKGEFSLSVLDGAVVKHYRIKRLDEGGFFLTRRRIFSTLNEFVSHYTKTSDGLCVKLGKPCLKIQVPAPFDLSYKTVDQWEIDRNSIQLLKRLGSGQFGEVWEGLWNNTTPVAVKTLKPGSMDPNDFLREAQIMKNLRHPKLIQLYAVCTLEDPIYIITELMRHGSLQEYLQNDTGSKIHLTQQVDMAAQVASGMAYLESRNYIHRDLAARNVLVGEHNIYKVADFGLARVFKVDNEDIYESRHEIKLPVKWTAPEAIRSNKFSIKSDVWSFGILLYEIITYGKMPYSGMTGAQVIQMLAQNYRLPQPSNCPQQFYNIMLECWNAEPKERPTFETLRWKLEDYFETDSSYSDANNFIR
Sequence of Platelet-derived growth factor receptor beta (Homo sapiens) (P09619 whole entry): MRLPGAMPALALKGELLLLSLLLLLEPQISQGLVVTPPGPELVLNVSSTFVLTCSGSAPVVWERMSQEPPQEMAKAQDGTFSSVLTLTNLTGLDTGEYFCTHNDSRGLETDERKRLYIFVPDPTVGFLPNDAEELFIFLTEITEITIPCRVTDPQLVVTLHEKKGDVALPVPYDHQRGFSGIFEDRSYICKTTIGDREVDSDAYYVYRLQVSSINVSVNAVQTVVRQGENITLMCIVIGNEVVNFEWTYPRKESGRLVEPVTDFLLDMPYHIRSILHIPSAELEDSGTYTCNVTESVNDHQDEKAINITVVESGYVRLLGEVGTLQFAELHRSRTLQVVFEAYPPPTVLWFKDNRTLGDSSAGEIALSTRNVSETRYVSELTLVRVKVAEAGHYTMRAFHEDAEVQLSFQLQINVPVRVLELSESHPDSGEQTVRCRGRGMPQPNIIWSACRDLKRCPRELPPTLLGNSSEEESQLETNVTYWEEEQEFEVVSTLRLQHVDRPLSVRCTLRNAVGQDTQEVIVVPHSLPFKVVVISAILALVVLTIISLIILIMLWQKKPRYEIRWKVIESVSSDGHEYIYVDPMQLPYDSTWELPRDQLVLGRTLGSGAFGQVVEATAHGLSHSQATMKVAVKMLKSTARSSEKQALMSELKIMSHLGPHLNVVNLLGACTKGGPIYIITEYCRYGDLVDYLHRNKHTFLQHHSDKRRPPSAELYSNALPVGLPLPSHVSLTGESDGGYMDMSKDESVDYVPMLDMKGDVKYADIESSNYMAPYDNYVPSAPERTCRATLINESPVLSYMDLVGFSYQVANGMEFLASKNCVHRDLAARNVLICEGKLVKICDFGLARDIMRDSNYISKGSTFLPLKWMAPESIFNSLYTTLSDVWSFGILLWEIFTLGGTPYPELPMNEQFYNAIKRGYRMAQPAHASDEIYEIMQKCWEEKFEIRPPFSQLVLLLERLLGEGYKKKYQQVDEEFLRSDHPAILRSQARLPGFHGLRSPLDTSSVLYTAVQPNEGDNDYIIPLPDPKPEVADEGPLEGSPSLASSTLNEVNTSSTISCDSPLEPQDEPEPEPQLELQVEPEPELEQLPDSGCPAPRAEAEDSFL

One may read the inhibition as the drop in the measured response relative to a control, in per cent. In the case of `COc1cccc(-n2ncc3c(N/N=C/c4ccc(S(C)(=O)=O)cc4)ncnc32)c1`, the inhibition in [1] was 78.1%; in experiment [2] it was 0.47%; in experiment [3] it was 3.05%; in experiment [4], 3.04%; in [5], 5.9%; in experiment [6] it was 11.4%. The inhibition in experiment [7] stood at 30.7%; in experiment [8], 4.8%; in [9], 8.24%; in experiment [10] it was 14.1%.

Regarding `N#Cc1cccc(Nc2nccc(-c3cnn4ncccc34)n2)c1`, the inhibition in [1] was determined as 65.1%; in [2] it was 5.2%; in [3] it was 16%; in experiment [4] it was 21.6%; in experiment [5], 71%; in experiment [6], 8.71%. Further, the inhibition amounted to 37.4% in experiment [7], 6.87% in experiment [8], 43.8% in experiment [9] and 7.91% in experiment [10].

`Cc1ccc(NC(=O)CC2CC2)cc1-c1ccc(C(=O)NCC2CC2)cc1`: the inhibition in experiment [1] turned out to be 8.86%; in experiment [2] it was 2.5%; in experiment [3], 2.58%; in experiment [4], 5.55%; in experiment [5] it was 9.67%; in experiment [6], 4.79%. Also, the inhibition in [7] is 9.25%; in [8], 2.68%; in experiment [9], 10%; in experiment [10], 7.7%.

Regarding `NS(=O)(=O)c1ccc(-c2cc3ccncc3cc2OCc2ccccc2)cc1`, the inhibition in [1] is 8.53%; in [2], 2%; in experiment [3], 1.07%; in [4], 7.81%; in experiment [5], 13.4%; in experiment [6], 2.04%. The inhibition in experiment [7] was 8.69%; in experiment [8], 2.23%; in experiment [9], 5.47%; in [10], 5.72%.

With `O=S(=O)(CCOCc1ccc(-c2ccc3ncnc(Nc4ccc(OCc5cccc(F)c5)c(Cl)c4)c3c2)o1)c1ccccc1`, the inhibition worked out at 7.33% in experiment [1]; 1.09% in experiment [2]; 0.79% in experiment [3]; 4.11% in experiment [4]; 8.55% in experiment [5]; 5.25% in experiment [6]. In addition, the inhibition amounted to 5.38% in [7], 6.3% in [8], 10.1% in [9] and 7.95% in experiment [10].

Take `COc1ccc2ncnc(Nc3ccc(OCc4ccccc4)cc3)c2c1`: the inhibition is 7.02% in experiment [1]; 0.42% in experiment [2]; 0.42% in experiment [3]; -1.91% in experiment [4]; 5.66% in experiment [5]; 3.22% in experiment [6]. Moreover, the inhibition is 5.23% in experiment [7], 0.54% in [8], 7.26% in experiment [9] and 4.16% in [10].

Consider `NS(=O)(=O)c1ccc(NC=C2C(=O)Nc3ccc4ncsc4c32)cc1`, for which the inhibition was found to be 89.8% in experiment [1]; 4.28% in [2]; 4.47% in experiment [3]; 21.8% in experiment [4]; 66.8% in experiment [5]; 47.7% in [6]. Also, the inhibition in experiment [7] was found to be 79.9%; in experiment [8], 59%; in experiment [9], 78.3%; in [10] it was 46.1%.

As to `COc1cc(Nc2nccc(-c3cnn4ncccc34)n2)cc(OC)c1`, the inhibition in experiment [1] was 84.5%; in [2] it was 1.76%; in [3], 5.05%; in experiment [4], 38.9%; in [5], 95.9%; in experiment [6], 9.58%. For the same compound, the inhibition in experiment [7] is 25.4%; in experiment [8], 6.17%; in [9] it was 33.5%; in experiment [10] it was 4.62%.

For `Nc1nccc(-c2c(-c3ccc(F)cc3)ncn2CCCN2CCOCC2)n1`, the inhibition was 11.8% in [1]; 1.5% in [2]; 1.08% in experiment [3]; 9.24% in [4]; 8.65% in experiment [5]; 4.75% in experiment [6]. The inhibition turned out to be 5.26% in experiment [7], 1.67% in experiment [8], 4.72% in [9] and 2.28% in [10].

For the compound `[O-][S+]1CCN(Cc2ccc(-c3ccc4ncnc(Nc5ccc(OCc6ccccc6)c(Cl)c5)c4c3)o2)CC1`, the inhibition in experiment [1] was 4.43%; in experiment [2], 0.22%; in experiment [3], 1.48%; in experiment [4] it was 6.05%; in [5], 1.47%; in experiment [6], 3.12%. The inhibition in [7] stood at 3.49%; in [8], 2.69%; in experiment [9] it was 3.13%; in experiment [10] it was 4.06%.

In the case of `Oc1cccc(-c2nc(-c3ccccc3)[nH]c2-c2ccncc2)c1`, the inhibition in experiment [1] was found to be 17.1%; in [2], 2.98%; in experiment [3], 16.5%; in experiment [4], 7.31%; in experiment [5] it was 14.2%; in [6] it was 27.4%. In addition, the inhibition in experiment [7] was 72.8%; in [8], 4.04%; in [9], 7.21%; in experiment [10], 30%.

Turning to `CN1CCN(C(=O)c2ccc(NC(=O)Nc3ccc(N(C)c4ccnc(Nc5ccc(CS(C)(=O)=O)cc5)n4)cc3)cc2)CC1`, the inhibition in [1] came out at 79.3%; in experiment [2], 1.47%; in experiment [3], 4.04%; in [4], 29.2%; in experiment [5], 88.6%; in [6], 38.8%. Also, the inhibition came to 76.8% in [7], 27.2% in experiment [8], 67.1% in experiment [9] and 60.7% in [10].

Take `Nc1ccc(C#Cc2cncnc2Nc2ccc(OCc3cccc(F)c3)c(Cl)c2)cc1`: the inhibition in experiment [1] was 3.64%; in experiment [2] it was 0.8%; in experiment [3], 1.06%; in experiment [4], -4.77%; in experiment [5], 0.23%; in experiment [6], 6.12%. Further, the inhibition in [7] was determined as 7.18%; in [8], 9.98%; in experiment [9] it was 3.18%; in [10], 2.75%.

As to `c1ccc(Cc2nc3ccc(Nc4ncnc5ccccc45)cc3[nH]2)cc1`, the inhibition in experiment [1] amounted to 14.8%; in experiment [2], 2.62%; in experiment [3], 0.81%; in experiment [4] it was 2.62%; in experiment [5], 13.4%; in experiment [6], 4.63%. For the same compound, the inhibition in experiment [7] came out at 9.44%; in experiment [8] it was 2.59%; in experiment [9] it was 9.82%; in experiment [10] it was 3.35%.

Take `ON=C1CCc2cc(-c3nc(C4CCNCC4)[nH]c3-c3ccncc3)ccc21`: the inhibition in [1] was 23.3%; in experiment [2], 2.38%; in [3] it was -1.06%; in experiment [4], 1.86%; in experiment [5] it was 1.17%; in experiment [6], 1.22%. The inhibition in experiment [7] was 7.25%; in [8], 6.18%; in experiment [9] it was -3.85%; in experiment [10] it was 1.94%.

Take `COc1cccc(-n2nc(C)c3c(N/N=C(\C)c4ccncc4)ncnc32)c1`: the inhibition was 5.79% in [1]; 0.1% in experiment [2]; -0.17% in experiment [3]; 1.44% in experiment [4]; 8.6% in experiment [5]; -0.76% in [6]. Further, the inhibition amounted to 0.88% in experiment [7], 1.04% in [8], 1.23% in [9] and 2.73% in experiment [10].
